Several values for one entry are separate records, joined by “and”; a condition that tells them apart may be missing. Identical values can stand only once. In all, about 5,500 compounds went through this assay and about 2,000 (36%) were called active. About 18% were inconclusive and are not listed. Rule as the data show it: active = normalized growth mostly below about 0.91 (no sharp cut-off); inconclusive = no clear call, values can overlap the other calls; inactive = mostly above about 0.92. The list shows a part of the results.
Assay: chemical genetic growth profiling, strain panel (AID 1159580);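 also: tested at 20 µM; growth read once vehicle control cultures reached saturation at 30 °C; 1 = growth at the plate median or of vehicle wells; lower values mean less growth of the strain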
Details: S. cerevisiae deletion strains, growth OD

Measured: normalized growth

CC1=C(/C=C/C(C)=C/C=C/C(C)=C\C(=O)O)C(C)(C)CCC1
inactive: locus YAL013W, strain DEP1, stronger effect = lower value 0.968 | locus YAL021C, strain ccr4, stronger effect = lower value 1.01 | locus YAL026C, strain drs2, stronger effect = lower value 0.999 | locus YAL030W, strain snc1, stronger effect = lower value 0.977 | locus YAL040C, strain CLN3, stronger effect = lower value 1.01 | locus YBL061C, strain skt5, stronger effect = lower value 0.984 | locus YBR009C, strain hhf1, stronger effect = lower value 1.01 | locus YBR021W, strain FUR4, stronger effect = lower value 1.02 | locus YBR023C, strain chs3, stronger effect = lower value 0.985 | locus YBR171W, strain sec66, stronger effect = lower value 0.964 | locus YBR229C, strain ROT2, stronger effect = lower value 1 | locus YBR231C, strain swc5, stronger effect = lower value 0.989 | locus YBR279W, strain paf1, stronger effect = lower value 0.996 | locus YCL011C, strain gbp2, stronger effect = lower value 0.994 | locus YCL016C, strain dcc1, stronger effect = lower value 0.999 | locus YCL029C, strain bik1, stronger effect = lower value 0.992 | locus YCL061C, strain MRC1 (second series), stronger effect = lower value 1 | locus YCL069W, strain vba3, stronger effect = lower value 0.986 | locus YCR088W, strain abp1, stronger effect = lower value 0.995 | locus YDL005C, strain med2, stronger effect = lower value 0.979 | locus YDL035C, strain GPR1, stronger effect = lower value 0.95 | locus YDL040C, strain nat1, stronger effect = lower value 0.987 | locus YDL074C, strain BRE1, stronger effect = lower value 0.856 | locus YDL101C, strain DUN1, stronger effect = lower value 1.01 | locus YDL134C, strain PPH21, stronger effect = lower value 1 | locus YDL185W, strain tfp1, stronger effect = lower value 1 | locus YDL192W, strain arf1, stronger effect = lower value 1 | locus YDR001C, strain nth1, stronger effect = lower value 0.987 | locus YDR069C, strain doa4, stronger effect = lower value 0.967 | locus YDR101C, strain arx1, stronger effect = lower value 0.985 | locus YDR137W, strain rgp1, stronger effect = lower value 0.937 | locus YDR150W, strain NUM1, stronger effect = lower value 1.02 and 1.01 | locus YDR159W, strain sac3, stronger effect = lower value 1.01 | locus YDR162C, strain NBP2, stronger effect = lower value 0.957 | locus YDR195W, strain ref2 0.972 | locus YDR297W, strain sur2, stronger effect = lower value 0.987 | locus YDR318W, strain mcm21, stronger effect = lower value 0.97 | locus YDR334W, strain swr1, stronger effect = lower value 0.982 | locus YDR335W, strain msn5, stronger effect = lower value 0.987 | locus YDR363W, strain ESC2, stronger effect = lower value 1.01 | locus YDR388W, stronger effect = lower value 1 | locus YDR392W, strain spt3, stronger effect = lower value 1.01 | locus YDR502C, strain sam2, stronger effect = lower value 0.975 | locus YEL003W, strain gim4, stronger effect = lower value 0.989 | locus YEL037C, strain rad23, stronger effect = lower value 0.979 | locus YEL061C, strain CIN8 (second series), stronger effect = lower value 0.991 | locus YEL061C, strain CIN8, stronger effect = lower value 1 | locus YER002W, strain NOP16, stronger effect = lower value 1.03 | locus YER015W, strain faa2, stronger effect = lower value 0.993 | locus YER016W, strain bim1, stronger effect = lower value 1.02 | locus YER110C, stronger effect = lower value 1 | locus YER111C, strain swi4, stronger effect = lower value 0.954 | locus YER155C, strain BEM2 (second series), stronger effect = lower value 1 | locus YER155C, strain BEM2, stronger effect = lower value 1.01 | locus YER167W, strain BCK2, stronger effect = lower value 0.966 | locus YFR010W, strain ubp6, stronger effect = lower value 0.961 | locus YGL078C, strain dbp3, stronger effect = lower value 1 | locus YGL086W, strain mad1, stronger effect = lower value 0.992 | locus YGL167C, strain pmr1, stronger effect = lower value 0.975 | locus YGL173C, strain kem1, stronger effect = lower value 0.972 | locus YGL227W, strain vid30, stronger effect = lower value 0.974 | locus YGL240W, strain doc1, stronger effect = lower value 0.958 | locus YGL248W, strain PDE1, stronger effect = lower value 0.995 | locus YGL253W, strain hxk2, stronger effect = lower value 0.996 | locus YGR078C, strain PAC10, stronger effect = lower value 0.908 and 1.02 | locus YGR135W, strain pre9, stronger effect = lower value 0.974 | locus YGR229C, strain SMI1, stronger effect = lower value 0.82 and 1.02 | locus YGR252W, strain gcn5, stronger effect = lower value 1.02 | locus YHR013C, strain ard1, stronger effect = lower value 0.982 | locus YHR027C, strain rpn1, stronger effect = lower value 0.997 | locus YHR030C, strain SLT2, stronger effect = lower value 1 and 1.02 | locus YHR079C, strain IRE1 (second series), stronger effect = lower value 0.988 | locus YHR079C, strain IRE1, stronger effect = lower value 1.04 | locus YHR094C, strain hxt1, stronger effect = lower value 0.999 | locus YHR129C, strain ARP1, stronger effect = lower value 0.996 | locus YHR142W, strain chs7, stronger effect = lower value 0.979 | locus YHR200W, strain rpn10, stronger effect = lower value 1 | locus YIL066C, strain RNR3, stronger effect = lower value 0.984 | locus YIL073C, strain SPO22, stronger effect = lower value 0.934 | locus YIL125W, strain kgd1, stronger effect = lower value 0.995 | locus YIR030C, strain dcg1, stronger effect = lower value 1.01 | locus YJL092W, strain hpr5, stronger effect = lower value 0.965 | locus YJL095W, strain BCK1 (second series), stronger effect = lower value 0.99 | locus YJL095W, strain BCK1, stronger effect = lower value 0.918 and 1.01 | locus YJL115W, strain asf1, stronger effect = lower value 0.962 | locus YJL129C, strain trk1, stronger effect = lower value 0.956 | locus YJL134W, strain LCB3, stronger effect = lower value 1 | locus YJL154C, strain vps35, stronger effect = lower value 0.986 | locus YJL164C, strain tpk1, stronger effect = lower value 1.01 | locus YJL166W, strain qcr8, stronger effect = lower value 0.928 | locus YJL168C, strain set2, stronger effect = lower value 0.999 | locus YJL187C, strain SWE1 (second series), stronger effect = lower value 0.986 | locus YJL187C, strain SWE1, stronger effect = lower value 0.994 | locus YJR043C, strain POL32, stronger effect = lower value 0.87 | locus YJR066W, strain TOR1, stronger effect = lower value 0.972
